In assay [1] the target is Norway rat Vesicular Monoamine Transporter (VMAT2), neurotransmitter transporter, Slc18a2 (gene 25549) (UniProt Q01827). Briefly: NVS_TR_rVMAT2: NovaScreen (NVS) Transporter Assay for Norway rat Vesicular Monoamine Transporter (VMAT2), neurotransmitter transporter (AID 2283376).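 Also: actives lower the bound radioligand signal below the DMSO level.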 The method, boiled down: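 Filter-based scintillation counting of radioligand bound to rat forebrain-derived VMAT2 protein, cell-free, 1 h post-dose. Signal loss relative to DMSO control scored; single-concentration duplicate screen (25 uM) followed by concentration-response testing of actives.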

Assay [2] in a line: TOX21_p53_BLA_p2_viability: Viability Assessment in the Tox21 HCT-116 p53 Agonism Beta-lactamase Assay, Phase 2 (AID 2283591).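 Also: compound exposure lasted 16 h at 37 °C; actives lower the ATP signal meaning cytotoxicity.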 The gist of the method:
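HCT116 p53-bla cells, 4000/well, dosed after 5 h plating (217-fold dilution of DMSO stocks) and incubated 16 h at 37C. Viability taken as cellular ATP by CellTiter-Glo luminescence after 30 min RT; signal loss marks cytotoxicity.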

Assay [3] addresses Cellular tumor antigen p53 (Homo sapiens) (UniProt P04637). Briefly: TOX21_p53_BLA_p2_ratio: Tox21 HCT-116 p53 Agonism Beta-lactamase Assay, Ratio, Phase 2 (AID 2283592). The gist of the method: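 Cleaved-to-uncleaved substrate ratio (460 vs 530 nm) measured in HCT116 cells with an inducible beta-lactamase reporter linked to p53 activity. Compounds incubated 16 h at 37C before 2 h room-temperature CCF4-AM loading.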

Assay [4] has the same target. Briefly: TOX21_p53_BLA_p3_ratio: Tox21 HCT-116 p53 Agonism Beta-lactamase Assay, Ratio, Phase 3 (AID 2283596). The gist of the method:
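Cells were seeded at 4000/well, rested 5 h at 37C, then dosed with DMSO compound solutions (217-fold dilution) for 16 h. CCF4-AM substrate was loaded for 2 h at room temperature, and the 460/530 nm emission ratio was fitted for gain of signal versus DMSO.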

The nature of assay [5]: TOX21_p53_BLA_p4_viability: Viability Assessment in the Tox21 HCT-116 p53 Agonism Beta-lactamase Assay, Phase 4 (AID 2283597).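 Also: hits lower the luminescence signal meaning cytotoxicity.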 The method, boiled down:
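Viability is taken as cellular ATP: after 16 h compound exposure of HCT116 cells and a 2 h room-temperature CCF4-AM substrate step, CellTiter-Glo reagent is added and luminescence is measured 30 min later.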

Assay [6] deals with Cellular tumor antigen p53 (Homo sapiens) (UniProt P04637). Briefly: TOX21_p53_BLA_p5_ratio: Tox21 HCT-116 p53 Agonism Beta-lactamase Assay, Ratio, Phase 5 (AID 2283599). The gist of the method:
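HCT-116 p53-bla cells (4000/well) plated 5 h, dosed with compound (217-fold DMSO dilution) for 16 h at 37 C; CCF4-AM substrate 2 h at room temperature. Activity is the 460/530 nm emission ratio (405 nm excitation), fitted in gain-of-signal direction versus DMSO.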

A short description of assay [7]: TOX21_p53_BLA_p5_viability: Viability Assessment in the Tox21 HCT-116 p53 Agonism Beta-lactamase Assay, Phase 5 (AID 2283600). The gist of the method: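 Viability is taken from cellular ATP content, measured by luciferase luminescence in the same wells after the beta-lactamase ratio read. Cells are seeded at 4000 per well and exposed to DMSO-dissolved compounds, diluted 217-fold, for 16 h.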

Assay [8] concerns the target Cellular tumor antigen p53 (Homo sapiens) (UniProt P04637). Briefly: TOX21_p53_BLA_p4_ratio: Tox21 HCT-116 p53 Agonism Beta-lactamase Assay, Ratio, Phase 4 (AID 2283601). The gist of the method:
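HCT-116 p53 beta-lactamase reporter cells (4000/well) preincubated 5 h, then compound (217-fold dilution of DMSO stock) for 16 h at 37C. CCF4-AM substrate added 2 h at room temperature; 460/530 nm emission ratio fitted upward versus DMSO.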

A short description of assay [9]: TOX21_p53_BLA_p3_viability: Viability Assessment in the Tox21 HCT-116 p53 Agonism Beta-lactamase Assay, Phase 3 (AID 2283593).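 Also: cells exposed to compound for 16 h before reading.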 The method, boiled down: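 HCT116 cells, 4000/well, dosed 5 h after plating by pin transfer (217-fold dilution from DMSO stock) and incubated 16 h at 37C, 5% CO2. Viability read as ATP luminescence with CellTiter-Glo after 30 min at room temperature.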

Records with an inconclusive call do not appear. Where a structure was tested more than once in an assay, its records may differ in their call. Activity calls are given as the source filed them. The calls were made as follows: active = hit-call score of the fitted dose curve at least 0.9, where 1 is the maximum; inconclusive = response in the unintended direction; inactive = score below 0.9.

Norway rat Vesicular Monoamine Transporter (VMAT2), neurotransmitter transporter, Slc18a2 (gene 25549), sequence (Q01827 whole entry, looked up): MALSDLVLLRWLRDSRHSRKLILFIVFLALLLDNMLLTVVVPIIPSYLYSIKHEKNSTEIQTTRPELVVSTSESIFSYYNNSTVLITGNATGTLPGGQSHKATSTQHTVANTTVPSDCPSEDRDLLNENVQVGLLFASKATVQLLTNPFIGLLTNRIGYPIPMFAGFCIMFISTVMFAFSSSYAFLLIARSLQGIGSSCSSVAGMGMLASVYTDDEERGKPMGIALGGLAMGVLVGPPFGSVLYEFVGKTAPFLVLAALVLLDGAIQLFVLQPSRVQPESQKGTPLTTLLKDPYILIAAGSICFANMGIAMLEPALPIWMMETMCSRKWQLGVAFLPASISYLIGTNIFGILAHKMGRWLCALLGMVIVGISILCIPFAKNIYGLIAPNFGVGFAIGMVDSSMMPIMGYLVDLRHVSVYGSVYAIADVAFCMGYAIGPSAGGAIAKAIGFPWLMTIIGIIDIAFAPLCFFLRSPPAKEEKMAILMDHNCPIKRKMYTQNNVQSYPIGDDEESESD
Cellular tumor antigen p53 (Homo sapiens), sequence (P04637 whole entry, looked up): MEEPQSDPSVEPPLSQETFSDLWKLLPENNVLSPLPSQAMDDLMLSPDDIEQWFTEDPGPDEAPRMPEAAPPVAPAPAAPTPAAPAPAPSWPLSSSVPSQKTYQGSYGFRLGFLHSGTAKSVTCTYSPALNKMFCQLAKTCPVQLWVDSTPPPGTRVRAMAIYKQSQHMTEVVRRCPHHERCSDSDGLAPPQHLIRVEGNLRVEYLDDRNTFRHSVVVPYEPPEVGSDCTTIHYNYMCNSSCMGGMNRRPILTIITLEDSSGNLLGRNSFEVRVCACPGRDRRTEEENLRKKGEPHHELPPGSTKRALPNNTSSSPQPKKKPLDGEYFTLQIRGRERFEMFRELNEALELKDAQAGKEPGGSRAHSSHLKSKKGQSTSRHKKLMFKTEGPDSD

By AC50 is commonly meant the concentration giving half of the maximal activity seen. In the case of `Clc1ccc(Nc2nnc(Cc3ccncc3)c3ccccc23)cc1`, the AC50 in assay [1] was 7.04 µM (active).
For `c1ccc(C[P+](c2ccccc2)(c2ccccc2)c2ccccc2)cc1`, the AC50 in assay [1] is 16.7 µM (active).
For `CCCC(O)C(O)CO` (stereo not given), in assay [1], the result was inactive.
Regarding `CN1CCN(C)CC1`, the outcome in assay [1] was inactive.
With `CCCCON=O`, the molecule was called inactive in [2] and in assay [3].
For the molecule `Nc1ccc([As](=O)(O)O)cc1`, the result in assay [2], in [3], in assay [4], in assay [5], in assay [6] and in assay [7] was inactive. The outcome in assay [8] was inactive. Also, the AC50 in assay [3] was 35.1 µM (active); in assay [8], 42.1 µM (active).
As for `O=C1c2c(O)ccc(Nc3ccc(CCO)cc3)c2C(=O)c2c([N+](=O)[O-])ccc(O)c21`, the call in assay [1] was inactive.
On the same count and under the same terms, the value for `CCOC(=O)C=Cc1ccccc1` was “inactive”; that for `CCOC(=O)CC(=O)OCC` was “inactive”.
As to `Oc1ccc2[nH]cc(CCCCN3CC=C(c4ccccc4)CC3)c2c1`, the call in [2], in assay [3], in [9], in [4], in assay [5] and in [6] was inactive. Moreover, the result in assay [7] and in assay [8] was inactive.
On to `O=C(Cl)CCl`, for which the result in assay [2], in assay [3], in [9], in assay [4], in [5] and in assay [6] was inactive. Moreover, the call in assay [7] and in assay [8] was inactive.
On to `CN[C@@]1(c2ccccc2Cl)CCCCC1=O`, for which the result in assay [2], in [3], in [9], in assay [4], in assay [5] and in assay [6] was inactive. Besides, the outcome in assay [7] and in assay [8] was inactive.
As for `CN(C)S(=O)(=O)N(SC(F)(Cl)Cl)c1ccccc1`, the AC50 is 87.1 µM (active) in assay [2]; 26.3 µM (active) in assay [3]; 86.8 µM (active) in assay [5]; 32.3 µM (active) in [6]; 86.8 µM (active) in assay [7]; 48.6 µM (active) in [8]. Also, the outcome in assay [9] and in assay [4] was inactive.
As to `O=P1(N(CCCl)CCCl)NC(OO)CCO1` (stereo not given), the outcome in [2], in assay [3], in assay [9], in [4], in [5] and in assay [6] was inactive. Moreover, the result in assay [7] and in assay [8] was inactive.
For `N=C(N)[Se]`, the result in [2], in [3], in [9], in assay [4], in assay [5] and in assay [6] was inactive. For the same molecule, the molecule was classed as inactive in assay [7] and in assay [8].
Consider `CCCCCc1cc(O)c2c(c1)OC(C)(C)c1ccc(C)cc1-2`, for which the AC50 in [2] was 14.4 µM (active); in [3] it was 22.3 µM (active); in assay [9] it was 30.1 µM (active); in [4], 34.4 µM (active); in assay [5], 14.9 µM (active); in assay [6] it was 23.9 µM (active). Moreover, the AC50 in assay [7] is 19.8 µM (active); in [8], 29.9 µM (active).
`O=[N+]([O-])c1cc(I)c(O)c(I)c1`: the AC50 in assay [2] was 7.77 µM (active); in [3] it was 17.7 µM (active); in [9], 5.69 µM (active); in assay [4], 2.65 µM (active); in assay [5], 11.3 µM (active); in assay [6], 24.2 µM (active). Besides, the AC50 in assay [7] is 11 µM (active); in [8], 18 µM (active).
For the molecule `CCCC(Cn1cncn1)c1ccc(Cl)cc1Cl` (stereo not given), the molecule was classed as inactive in [2], in assay [9], in assay [5], in [6] and in [7]. In addition, the results for the AC50 in [3], in [4] and in assay [8] were 75.6 µM (active), 85.7 µM (active) and 75.2 µM (active), respectively.
For the molecule `COC(COC(N)=O)C1=C(N2CC2)C(=O)C(C)=C(N2CC2)C1=O` (stereo not given), the molecule was classed as inactive in assay [2] and in assay [5]. Also, the AC50 in [3] is 6.58 µM (active); in assay [9], 18.2 µM (active); in assay [4] it was 0.121 µM (active); in assay [6] it was 0.219 µM (active); in assay [7], 36.3 µM (active); in assay [8], 17.2 µM (active).
Turning to `OCC(Cl)CCl` (stereo not given), the outcome in [2], in assay [3], in assay [9], in [4], in [5] and in [6] was inactive. For the same molecule, the outcome in assay [7] was inactive.
As to `[Cl][Hg][c]1ccccc1`, the AC50 in [2] was 0.576 µM (active); in assay [3], 0.553 µM (active); in assay [9], 2.88 µM (active); in assay [4], 8.93 µM (active); in [5] it was 0.624 µM (active); in assay [6] it was 10.9 µM (active). Moreover, the AC50 in assay [7] is 2.95 µM (active); in assay [8] it was 0.672 µM (active).
`CNC(=O)Oc1ccccc1C(=O)Nc1ccccc1`: the call in assay [2], in assay [3], in assay [9], in [4], in assay [5] and in [6] was inactive. Besides, the outcome in assay [7] and in assay [8] was inactive.
Turning to `CN(C)c1ccc(N)cc1`, the molecule was classed as inactive in assay [2], in assay [9], in [4], in assay [5], in assay [6] and in [7]. Besides, in [8], the outcome was inactive. In addition, the AC50 in assay [3] is 72 µM (active).
Consider `CC(=O)[O][Sn]([c]1ccccc1)([c]1ccccc1)[c]1ccccc1`, for which the AC50 in assay [2] is 2.52 µM (active); in assay [3], 6.42 µM (active); in [9], 2.87 µM (active); in assay [4], 17.7 µM (active); in assay [5], 2.42 µM (active); in assay [6], 18.4 µM (active). The figures for the AC50 in assay [7] and in assay [8] were 11.2 µM (active) and 8.98 µM (active), respectively.
For `O=C(O)CC[N+](=O)[O-]`, the molecule was classed as inactive in assay [2], in [3], in assay [9], in assay [4], in assay [5] and in assay [6]. Besides, the outcome in assay [7] and in [8] was inactive.
On to `NCC(O)c1cccc(O)c1` (stereo not given), for which the result in [2], in [3], in assay [9], in [4], in assay [5] and in [6] was inactive. Moreover, the call in [7] was inactive.
Regarding `C[C@]12CC[C@H](O)C[C@H]1CC[C@@H]1[C@@H]2CC[C@]2(C)[C@@H](c3ccc(=O)oc3)C[C@H]3O[C@]132`, the AC50 is 0.859 µM (active) in assay [2], 0.978 µM (active) in assay [9], 1.23 µM (active) in assay [5] and 1.04 µM (active) in [7]. The result in [3], in [4], in assay [6] and in assay [8] was inactive.
Regarding `Oc1cc(Cl)c(Cl)c(Cl)c1Cl`, the call in assay [2], in assay [5] and in [7] was inactive. Further, the AC50 in assay [3] is 5.97 µM (active); in [9], 22.3 µM (active); in assay [4] it was 6.58 µM (active); in assay [6], 7.24 µM (active); in [8], 7.69 µM (active).
Turning to `ClCCOCOCCCl`, the call in [2], in assay [3], in [9], in [4], in assay [5] and in assay [6] was inactive. In assay [7], the molecule was classed as inactive.

The record behind these values is PubChem BioAssay (EPA / NIEHS).
